Data taken from PubChem BioAssay.
Activity calls are given as the source filed them.

Target: Luciferin 4-monooxygenase (Photinus pyralis) (UniProt P08659)
Experiment: inhibition of purified Photinus pyralis luciferase – biochemical, luminescence, purified enzyme, 2006 set, primary screen (AID 1141);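 also: cell-free assay with purified firefly luciferase at 100 ng per well in PBS; test concentration not given here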
Conditions: purified firefly luciferase, SteadyGlo luminescence, 30 min; higher = more signal, called active from +8 up or from −8 down

Chain of Luciferin 4-monooxygenase (Photinus pyralis) (P08659 whole entry, looked up): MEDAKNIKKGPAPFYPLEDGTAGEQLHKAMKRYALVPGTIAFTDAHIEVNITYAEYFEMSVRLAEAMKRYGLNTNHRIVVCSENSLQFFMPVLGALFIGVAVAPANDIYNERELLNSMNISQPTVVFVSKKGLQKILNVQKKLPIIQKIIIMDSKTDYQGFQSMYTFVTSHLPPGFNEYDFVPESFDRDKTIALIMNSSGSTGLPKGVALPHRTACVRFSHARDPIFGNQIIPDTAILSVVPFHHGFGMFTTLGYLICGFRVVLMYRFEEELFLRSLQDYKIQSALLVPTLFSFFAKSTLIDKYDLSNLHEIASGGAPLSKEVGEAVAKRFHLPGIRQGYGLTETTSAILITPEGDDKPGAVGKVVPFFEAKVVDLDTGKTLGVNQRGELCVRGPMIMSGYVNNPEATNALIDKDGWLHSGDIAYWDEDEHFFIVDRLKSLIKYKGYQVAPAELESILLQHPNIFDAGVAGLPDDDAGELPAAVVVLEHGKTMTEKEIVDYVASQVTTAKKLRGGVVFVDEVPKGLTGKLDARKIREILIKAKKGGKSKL

z-score, inactive:
CCOC(=O)[C@H](CC(C)C)NC(=O)CCC1CC(OC(=O)NCCc2ccc(F)cc2)CC2(CCCC(COC(=O)NCC(c3ccccc3)c3ccccc3)O2)O1 (some centres not stated) 0.897
COC(=O)[C@H](C)NC(=O)CCC1CC(OC(=O)NCc2ccc3c(c2)OCO3)CC2(CCCC(COC(=O)NCc3cccc(C(F)(F)F)c3)O2)O1 (some centres not stated) 0.969
CC(C)=CCCC(C)=CCON=C1C[C@@H](O)[C@@H](O)[C@@H]2[C@@H]3C(=O)N(C(C)(C)C)C(=O)[C@@H]3CC[C@@H]12 0.421
Cc1ccc(S(=O)(=O)NC(CCc2ccccc2)CC(=O)C(C)(C)C)cc1 (configuration not stated) 0.74
C#CCCCON=C1C[C@@H](O)[C@@H](O)[C@@H]2[C@@H]3C(=O)N(c4ccc(F)cc4F)C(=O)[C@@H]3CC[C@H]12 0.573
COC(=O)[C@H](C)NC(=O)CCC1CC(OC(=O)NCc2ccc3c(c2)OCO3)CC2(CCCC(COC(=O)NCCc3ccccc3OC)O2)O1 (some centres not stated) 0.559
CCCCC#C[C@@H]1C=C[C@H](Oc2ccc(C(=O)OC)cc2)[C@@H](COC(=O)OCC)O1 -3.64
CO[C@@H]1C=CCC(=O)N2CCC[C@H]2C(=O)OC[C@@H](C)C(=O)OC[C@H]1C -1.1
COC(=O)CC=C[C@@H](C)[C@H](OCc1cccc(-c2ccccc2)c1)C1CCCCC1 -0.0245
O=C1C2=CC[C@H]3C(=O)N(c4cccc(Oc5ccccc5)c4)C(=O)[C@H]3[C@H]2[C@H](O)[C@@H]2O[C@H]12 -1.27
COC(=O)CC=C[C@@H](C)[C@@H](C=NO[C@@H](C)c1cc(-c2c(C)cc(C)cc2C)no1)NS(=O)(=O)c1ccc(C)cc1 1.14
CCOC(=O)[C@H](CC(C)C)NC(=O)CCC1CC(OC(=O)NCCc2ccc(F)cc2)CC2(CCCC(COC(=O)NCC3CCCCC3)O2)O1 (some centres not stated) 0.997
